Experimental data taken from PubChem BioAssay AID1851 (National Center for Advancing Translational Sciences (NCATS), 2009).
“And” between values parts separate entries of the source, which are not always exact repeats. Identical values can stand only once. In all, about 16,000 compounds went through this assay and about 5,700 (36%) were called active. About 24% were inconclusive and are not listed. The list shows a part of the results. Unmarked numbers belong to inactive results. The call rests on the fitted dose curve; in most records, active means well fitted curve in the direction sought with a large enough effect; inconclusive means small, poorly fitted or top-dose-only effect, or effect the other way; inactive means no such curve, though single readings can be large or run the other way.

Molecular target: Cytochrome P450 1A2 (Homo sapiens) (UniProt P05177)
Assay: Cytochrome panel assay with activity outcomes
Conditions: recombinant CYP, pro-luciferin dealkylation, luminescence, p450-cyp1a2; series mostly up to 57.1 µM
On the % scale 0 is the no-effect control and ±100 the full control effect.

Sequence of Cytochrome P450 1A2 (Homo sapiens) (P05177 whole entry, looked up): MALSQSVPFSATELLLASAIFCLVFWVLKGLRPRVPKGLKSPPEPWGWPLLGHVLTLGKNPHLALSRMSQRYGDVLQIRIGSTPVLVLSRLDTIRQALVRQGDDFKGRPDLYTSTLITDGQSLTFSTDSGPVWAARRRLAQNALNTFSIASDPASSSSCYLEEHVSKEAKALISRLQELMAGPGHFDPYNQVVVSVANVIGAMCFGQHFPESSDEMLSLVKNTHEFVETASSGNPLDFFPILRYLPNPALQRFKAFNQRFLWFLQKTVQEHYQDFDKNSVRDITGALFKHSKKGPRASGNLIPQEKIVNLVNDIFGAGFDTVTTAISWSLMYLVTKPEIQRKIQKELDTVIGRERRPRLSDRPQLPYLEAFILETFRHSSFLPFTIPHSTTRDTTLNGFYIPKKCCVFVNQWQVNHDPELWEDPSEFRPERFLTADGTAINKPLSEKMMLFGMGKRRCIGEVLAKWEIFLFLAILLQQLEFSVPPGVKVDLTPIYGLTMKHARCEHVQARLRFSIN

SMILES | activity, negative = inhibition | AC50
Nc1ccccc1CCCC(=O)O | 4.62% [at 11.4 µM] | 
CN(C)S(=O)(=O)Oc1ccsc1C(=O)Nc1ccc(Cl)cc1 |  | 0.891 µM (active)
O=C(Cc1ccc(Br)cc1)OCC(=O)c1ccc2c(c1)OCCO2 |  | 12.6 µM (active)
CCNc1ccc(Br)cc(C(=O)/C=C/c2ccc3c(c2)OCO3)c1=O |  | 22.4 µM (active)
CN1CCCN([C@@H](c2ccccc2)c2ccc(Cl)cc2)CC1 |  | inactive
Clc1ccccc1-c1ccc2ncnc(NCCN3CCOCC3)c2c1 |  | 5.01 µM (active)
O=C(O)C[C@H]1OCC=C2C[N@@+]3([O-])CC[C@]45c6ccccc6N[C@@H]4[C@@H]1[C@H]2C[C@H]53 | -14.3% [at 2.29 µM] | 
O=C(O)CSCCc1ccccc1 | -15.5% [at 11.4 µM] | 
CC1CC(=O)c2cnc(N)nc2C1 (configuration not stated) |  | inactive
CC1=NN(c2ccccc2)C(=O)[C@@H]1N=Nc1ccc(S(N)(=O)=O)cc1 |  | 1.26 µM (active)
COc1ccc(/C=C/C(=O)Nc2nc(C)cc(C)n2)cc1OC |  | 5.01 µM (active)
CCOC(=O)c1c(CC(C)C)csc1NC=O |  | 0.224 µM (active)
COc1ccc(CCN(C(=O)C(F)(F)F)C(C(=O)NC2CCCC2)c2cccs2)cc1 (configuration not stated) |  | 12.6 µM (active)
O=S(Cc1ccccc1)CC(O)(c1ccccc1)c1ccccc1 (configuration not stated) |  | inactive
Clc1ccc2c(NCCNC3CCCCC3)ccnc2c1 | -10.2% [at 2.29 µM] | 
O=C(c1cc(Cl)c(=O)n(Cc2ccc(Cl)cc2)c1)N1CCOCC1 |  | inactive
COc1ccc2[nH]cc(CCNc3ccnc(-c4ccoc4)n3)c2c1 |  | 0.501 µM (active)
CCN(CC)CCOC(=O)c1c(C)n(C)c2ccc(OC)cc12 |  | 1.41 µM (active)
CCNC(=S)NNC(=O)Cc1ccccc1 |  | inactive
CN1CCN(c2ncc3nc(CCc4ccccc4)c(=O)n(Cc4cccs4)c3n2)CC1 |  | 15.8 µM (active)
CNC(=O)[C@@H]1O[C@@H](n2cnc3c(N)ncnc32)[C@@H](O)[C@H]1O |  | inactive

SMILES | activity, negative = inhibition | AC50
Fc1ccc(Nc2ccnc(-c3ccoc3)n2)cc1 |  | 1 µM (active)
O=S(=O)(Cc1cc(Oc2ccccc2)nc(-c2ccccc2)n1)c1ccccc1 |  | 0.708 µM (active)
N#Cc1c(-c2ccccc2)cc(-c2ccccc2)nc1SCc1nnc(-c2ccccc2)o1 |  | inactive
CNC(=O)C(=O)NCCc1ccc(Cl)cc1 |  | 7.08 µM (active)
CCOc1cc2[nH]c(=S)n(CCCC(=O)NCc3ccco3)c(=O)c2cc1OCC |  | inactive
Oc1cccnc1CN1CCCCC1 | -14.4% [at 11.4 µM] | 
COC(=O)CNC(c1ccccc1Cl)c1cc(Br)ccc1NC(=O)CCN1CCOCC1 (configuration not stated) |  | inactive
Cc1nc2ccccc2nc1SCC(=O)N1CCC(C)CC1 |  | 3.55 µM (active)
COC(=O)c1c(-c2cc(OC)c(OC)c(OC)c2)c2ccnc(OCc3ncccn3)c2c(=O)n1Cc1ccnc(C)c1 |  | inactive
CN1CCCC2(CCN(C(=O)c3cnccn3)CC2)C1 |  | inactive
O=C(CC1CCCCC1)N1CCC(c2nc(-c3ccc(S(=O)(=O)N4CCCC4)cc3)no2)CC1 |  | inactive
Cc1ccc(/C(N)=N/OC(=O)Cc2cccs2)cc1 |  | 15.8 µM (active)
Cc1cc(NC(=S)Nc2ccccc2)ccc1Br |  | 5.62 µM (active)
Cc1nc(S(=O)(=O)N(C)c2ccccc2)c(C#N)c(C)c1Cl |  | 15.8 µM (active)
N#Cc1c(-c2cccs2)nc(SCC(=O)c2cccs2)[nH]c1=O |  | 8.91 µM (active)
COc1cccc(OC)c1OCCNC[C@@H]1COc2ccccc2O1 |  | 12.6 µM (active) and 25.1 µM (active)
COC(=O)C1=C(C)C(c2ccc(OC)cc2)NC(=S)N1 (configuration not stated) |  | inactive
CC(C)(CO)[C@H](O)C(=O)NCCCO |  | inactive
O=C(Cn1c(-c2cscn2)nc2ccccc21)Nc1cc(F)ccc1F |  | 2.51 µM (active)
C/C=C\C1=C(CO)[C@H](O)[C@H]2OC2[C@@H]1O (some centres not stated) | -5.28% [at 11.4 µM] | 
CCC1CC2CC(NC(C)=O)C1C2 (configuration not stated) |  | inactive

SMILES | activity, negative = inhibition | AC50
CN(C1CCCCC1)S(=O)(=O)c1ccc(NC(=S)NC(=O)c2cccs2)cc1 |  | inactive
COc1ccc(/C=N/NC(=O)c2ccn[nH]2)cc1COc1ccc(F)cc1 |  | 8.91 µM (active)
COc1ccc(/C=C(/C(=O)Nc2ccccc2C(=O)NC(C)C)c2ccccc2)cc1 |  | 15.8 µM (active)
COc1ccc(COC(=O)N/N=C2/C[C@@H](O)[C@@H](O)[C@@H]3[C@@H]4C(=O)N(C(C)(C)C)C(=O)[C@H]4CC[C@@H]23)cc1 | -55.1% [at 11.4 µM] | 
Cc1ccnc2nc(C(=O)OCC(=O)Nc3ccc4c(c3)OC(F)(F)O4)nn12 |  | 8.91 µM (active)
CC(C)NC(=O)CSc1nnc(C2CC2)n1-c1ccccc1 |  | inactive
COc1ccc(-n2c(=O)[nH]cc(C(=O)Nc3ccc4c(c3)OCCO4)c2=O)cc1 |  | inactive
CCc1c(O)nc(SCC(=O)NC(C)(C)C)n(-c2ccccc2)c1=O |  | inactive
CN(c1ccccc1)c1ccc(/C=c2\s/c(=C(/C#N)C(=O)C(C)(C)C)n(Cc3ccco3)c2=O)cc1 |  | inactive
CSc1ccc(CNc2ccc(Cl)cc2)cc1 |  | 10 µM (active)
O=C1[C@H]2[C@H]3[C@H](O)[C@H](O)C/C(=N/OC[C@@H](O)COCc4ccco4)[C@@H]3CC[C@@H]2C(=O)N1C[C@@H]1CCCO1 | 6.9% [at 11.4 µM] | 
N#Cc1ccc(C(c2nnnn2Cc2ccccc2)N2CCCC2)cc1 (configuration not stated) |  | inactive
COc1ccccc1-c1ccc2ncnc(NCc3cnc(C)cn3)c2c1 |  | 6.31 µM (active)
Cn1c([N+](=O)[O-])cnc1CN1CCN(CCO)CC1 | 9.16% [at 2.29 µM] | 
CC[C@@H](CS(=O)(=O)O)[N+](=O)[O-] | -0.979% [at 11.4 µM] | 
CN(C)C(=O)c1ccc(-c2cncnc2NCCN2CCOCC2)cc1 |  | inactive
COCCNC(=O)c1ccc2c(c1)ncn2-c1ccc(F)c(F)c1 |  | 15.8 µM (active)
C=CCSc1ccsc1C(=O)O |  | inactive
COC(=O)Cn1cc(/C=N/NC(=O)c2ccc(C#N)cc2F)c2ccccc21 |  | 3.55 µM (active)
CCOC(=O)C1C(=O)NC(C)C1c1ccccc1 (configuration not stated) |  | 12.6 µM (active)
